Screening data as filed in PubChem BioAssay.
PLK1 PBD block – blocks phosphopeptide binding to human PLK1 polo-box domain; P53350; Plk1 PBD binding of FITC phosphopeptide, fluorescence polarization; Potency, µM, for inactives: max response, negative = inhibition, hits mostly inhibitors; hit rate 2.8% among 360,000; AID 720504; further: series mostly up to about 57 µM; nearly all actives have a fitted effect of over 65% in size
KAT2A inh – blocks human GCN5L2 histone acetyltransferase | AID 504327 | Q92830 | hit rate 0.21% among 390,000 | GCN5L2 HAT assay, ThioGlo1 CoA-SH fluorescence | Potency, µM (doses to about 58.9 µM), for the others: top-dose activity change, negative = inhibition, usual class: inhibitors
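GCN5L2 (20 nM) in 50mM HEPES pH 7.5, 0.1mM EDTA, 0.01% Tween-20 preincubated 15 min with compounds at room temperature. Reaction started with H3(1-25) 75uM, acetyl-CoA 70uM, ThioGlo1 50uM; CoA-thiol fluorescence (Ex340/Em540) read at 0 and 20 min.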
VDR inhibitor – vitamin D3 receptor (human) inhibition; VDR-SRC2-3 peptide fluorescence polarization, 2 h; hit rate 0.93% among 400,000; Potency, µM, for the others: max response, negative = inhibition, most hits filed as inhibitors; P11473
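After 23 nl compound addition and a short centrifugation, plates sat for 2 hours at ambient temperature; polarization of fluorescence then indicated loss of VDR binding to peptide SRC2-3.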
ALOX12 inh – inhibitors of human 12S-lipoxygenase ALOX12; Potency, µM (series often up to 108 µM), without a hit: at the top dose activity change, negative = inhibition, hits mostly inhibitors; purified 12hLO, xylenol orange hydroperoxide absorbance; AID 1671190; hit rate 1.1% among 580,000; P18054
Target sequence (P18054 whole entry, looked up): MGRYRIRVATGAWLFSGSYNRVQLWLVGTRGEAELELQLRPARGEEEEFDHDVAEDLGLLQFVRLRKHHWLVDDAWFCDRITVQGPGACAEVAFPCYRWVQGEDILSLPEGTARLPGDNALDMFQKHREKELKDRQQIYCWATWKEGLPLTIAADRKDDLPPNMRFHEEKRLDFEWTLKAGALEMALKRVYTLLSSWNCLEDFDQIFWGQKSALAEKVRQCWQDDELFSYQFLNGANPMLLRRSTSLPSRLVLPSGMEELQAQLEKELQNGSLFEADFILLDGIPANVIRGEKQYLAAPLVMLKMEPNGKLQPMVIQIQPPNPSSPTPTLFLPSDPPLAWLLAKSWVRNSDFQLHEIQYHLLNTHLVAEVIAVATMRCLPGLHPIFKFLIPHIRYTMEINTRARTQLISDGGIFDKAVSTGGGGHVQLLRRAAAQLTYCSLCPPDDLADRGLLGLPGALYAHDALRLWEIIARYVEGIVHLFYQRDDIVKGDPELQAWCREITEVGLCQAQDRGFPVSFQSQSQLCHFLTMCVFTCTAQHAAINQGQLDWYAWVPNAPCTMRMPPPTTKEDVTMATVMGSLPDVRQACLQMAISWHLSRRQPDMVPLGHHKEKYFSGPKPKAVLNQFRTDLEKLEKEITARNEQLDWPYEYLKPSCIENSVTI
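Hydroperoxide product was detected by ferrous iron/xylenol orange as the 573 to 405 nm absorbance ratio. Arachidonic acid at 40 uM (final) was turned over for 30 min at room temperature by 150 nM human 12hLO, pH 7.0 Hepes buffer, after 15 min compound preincubation.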
Active calls of the source: *; ! = a repeat was not active; [ ] = remark or other dose. This is a sample that favours compounds with a hit; in the whole collection about 3% have one here. The call rests on the fitted dose curve; in most records, active means well fitted curve in the direction sought with a large enough effect; inconclusive means small, poorly fitted or top-dose-only effect, or another doubt; inactive means no such curve, though single readings can be large; an effect the other way counts as inactive or inconclusive. On the % scale 0 is the no-effect control and ±100 the full control effect; potency means the concentration at half of the fitted maximal effect.

O=C(/C=C/c1ccco1)Oc1ccc(C(=S)N2CCOCC2)cc1 was read as PLK1 PBD block 12µM*, KAT2A inh -14%, VDR inhibitor inconclusive and ALOX12 inh -5%.
Cc1nn2c(c1-c1ccccc1-c1ccccc1)N(CCC(C)C)CCC2 was read as ALOX12 inh 40µM*.
Clc1ccccc1C(c1nnnn1Cc1ccco1)N1CCN(Cc2ccco2)CC1 (stereo unspecified) was read as PLK1 PBD block -15%, KAT2A inh 1%, VDR inhibitor -6% and ALOX12 inh 45µM*.
COc1ccc([N+](=O)[O-])cc1NC(=O)CCN1CCOCC1 was read as PLK1 PBD block 30µM*, KAT2A inh 13%, VDR inhibitor -24% and ALOX12 inh 16%.
Screening CCN1CCN(C(=S)c2ccc(OCC(=O)NCc3ccccc3)cc2)CC1 returned PLK1 PBD block 11µM*, KAT2A inh 5%, VDR inhibitor inconclusive and ALOX12 inh -12%.
For Fc1ccc(Nc2cncc(-c3ccsc3)c2)cc1Cl the results were PLK1 PBD block inconclusive and ALOX12 inh 40µM*.
`O=C(NCCc1ccccn1)C(F)(F)C(F)(F)C(F)(F)C(F)(F)C(F)(F)C(F)F` gave PLK1 PBD block 27µM*, KAT2A inh -1%, VDR inhibitor inconclusive and ALOX12 inh 7%.
CCn1nc(CC(C)C)cc1C(=O)N1CCCC(Nc2ccc(OC)cc2)C1 (stereo unspecified) was read as PLK1 PBD block 27µM*, KAT2A inh -3%, VDR inhibitor -30% and ALOX12 inh -7%.
Screening C=CCNC(=O)COC(=O)c1cc(C)nc2ccccc12 returned ALOX12 inh 5%.
For COCCN1C(=O)c2ccccc2NC1c1cc2ccccc2[nH]c1=O (stereo unspecified) the results were ALOX12 inh 1%.
`CCCNc1nc(-c2ccc3[nH]c(=O)oc3c2)cs1` gave ALOX12 inh 13µM*.
CC(=O)Nc1ccc(S(=O)(=O)N2CCN(C(=O)Cc3ccccc3)CC2)cc1 was read as PLK1 PBD block 27µM*, KAT2A inh -8%, VDR inhibitor inconclusive and ALOX12 inh 0%.
CCCCN(C)C(=O)CCC1CCN(c2cc(NC3CC3)ncn2)CC1 was read as ALOX12 inh 45%.
`COc1ccc2nc(N3C(=O)C(O)=C(C(=O)c4ccco4)C3c3ccc(C)o3)sc2c1` (stereo unspecified) gave PLK1 PBD block 19µM*, KAT2A inh -11%, VDR inhibitor inconclusive and ALOX12 inh inconclusive.
CCCOC(=O)c1c(NC(=O)C2C3C=CC(C3)C2C(=O)O)sc2c1CCC(C)C2 (stereo unspecified) was read as PLK1 PBD block 5.3µM*, KAT2A inh 0%, VDR inhibitor inconclusive and ALOX12 inh inconclusive.
CCOC(=O)c1c(C)[nH]c(C)c1C=O was read as PLK1 PBD block 8%, KAT2A inh 1%, VDR inhibitor -1% and ALOX12 inh 18%.
For Cc1cccc(-n2nnnc2S(C)(=O)=O)c1 the results were KAT2A inh -1%, VDR inhibitor inconclusive and ALOX12 inh -5%.
O=C(O)c1ccc(-n2cccc2/C=C2/NC(=O)N(c3ccccc3)C2=O)cc1 was read as PLK1 PBD block 19µM*, KAT2A inh inconclusive, VDR inhibitor -14% and ALOX12 inh inconclusive.
Screening Cc1cc(CNC(=O)c2cccc3c2C(=O)c2ccc(-c4ccc(F)cc4OCc4ccccc4)cc2S3(=O)=O)c(C(F)(F)F)o1 returned PLK1 PBD block -27%, KAT2A inh -10%, VDR inhibitor -29% and ALOX12 inh 45µM*.
For OCCOc1ccc(CNCc2ccco2)cc1 the results were ALOX12 inh -2%.
Screening C=CCNC(=O)CN1CCN(c2nc(-c3ccccc3)nc3ccccc23)CC1 returned ALOX12 inh 4%.
Screening COC(=O)C1C2CCC(C2)C1C(=O)OCC(=O)c1ccc(Cl)cc1 (stereo unspecified) returned ALOX12 inh 3%.
For O=C(NC1CCCCC1)C(=S)NCCc1ccccc1 the results were PLK1 PBD block 24µM*, KAT2A inh -11%, VDR inhibitor inconclusive and ALOX12 inh -17%.
CCN1CCC2(CCC1=O)CN(Cc1cccc(Cl)c1F)CCN2C (stereo unspecified) was read as ALOX12 inh 7%.
For C/C=C/Cn1c(SCc2ccccc2Cl)nc2c1c(=O)[nH]c(=O)n2C the results were ALOX12 inh -23%.
For O=S(=O)(c1ccc(NC(=S)NCCC(c2ccccc2)c2ccccc2)cc1)N1CCOCC1 the results were PLK1 PBD block -13%, KAT2A inh -8%, VDR inhibitor -19% and ALOX12 inh 45µM*.
`CC(Sc1cc(C(=O)NC2CC2)c2ccccc2n1)C(=O)N1CCCC1` (stereo unspecified) gave ALOX12 inh -17%.
CC(NC(=O)c1cncc(Br)c1)c1ccc(S(N)(=O)=O)cc1 (stereo unspecified) was read as PLK1 PBD block -9%, KAT2A inh 4%, VDR inhibitor -10% and ALOX12 inh 3%.
Screening COc1ccc(CCN2C(=O)CC(Nc3ccc(N4CCOCC4)cc3)C2=O)cc1OC (stereo unspecified) returned PLK1 PBD block -8%, VDR inhibitor 10% and ALOX12 inh 5%.
O=c1[nH]c(CSc2nnc(Nc3ccccc3)s2)nc2ccccc12 was read as PLK1 PBD block 27µM*, KAT2A inh -2%, VDR inhibitor -30% and ALOX12 inh 14%.
Screening COCCn1c2nc(=O)n(-c3ccccc3)c(=O)c-2nc2ccccc21 returned PLK1 PBD block 3.8µM* and ALOX12 inh -26%.
Cc1cccc(NC(=S)N/C(=N/S(=O)(=O)c2ccccc2)c2ccccc2)c1 was read as PLK1 PBD block 24µM*, KAT2A inh 1%, VDR inhibitor 89µM*! and ALOX12 inh inconclusive.
`CCc1cc(C(c2ccc(F)cc2)N2CCN(CC)CC2)c(NC(=O)c2ccco2)s1` (stereo unspecified) gave ALOX12 inh 10µM*.
Cc1ccc(C2Cn3nnc(-c4noc(-c5nn(C)c6ccccc56)n4)c3CO2)cc1 (stereo unspecified) was read as ALOX12 inh 33%.
